Data on 8 molecules can be found in PMC5540273 (PLoS ONE, 2017).

Among the test systems are EPHA7; EPHA8; EPHB1; EPHB2; EPHB3; EPHB4; EPHB6; ERBB2; ERBB3; ERBB4; ERN1; FER; FES.
What all share (settings): concentration: 1 μM, replicates: in singlicate; n = 1
The next assay relates to T1, ERK1.
T1 construct: gene MAPK3

The subject of a further assay is T2, ERK2.
T2 construct: gene MAPK1

Another assay relates to T3, ERK3.
T3 construct: gene MAPK6

Another assay has as its system T4, ERK4.
T4 construct: gene MAPK4

In the next assay the test system is T5, ERK5.
T5 construct: gene MAPK7

For another assay, the system named is T6, ERK8.
T6 construct: gene MAPK15

Another assay concerns T7, FAK.
T7 construct: gene PTK2
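Also: KINOMEscan kinase panel screen.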

`Cc1cccc(NC(=O)Nc2ccc(Oc3ncnc4ccn(C)c34)cc2)c1`: the “%Inh” value with EPHA7 worked out at 18%; with EPHA8 it was 0%; with EPHB1 it was 6%; in the assay on EPHB2, 0%; in the assay with EPHB3, 21%; in the assay with EPHB4, 0%. Besides, the “%Inh” value amounted to 91% in the assay on EPHB6; 49% in the assay on ERBB2; 0% in the assay on ERBB3; 12% with ERBB4; 0% in the assay with ERK1; 20% with ERK2. Further, the “%Inh” value was 0% with ERK3; 0% in the assay with ERK4; 0% in the assay on ERK5; 12% in the assay with ERK8; 0% with ERN1; 5% in the assay with FAK. The “%Inh” value in the assay on FER and in the assay on FES was 0% throughout.

With `COc1cccc(C(=O)Nc2cccc(Oc3ccc4nc(NC(=O)C5CC5)cn4n3)c2)c1`, the “%Inh” value in the assay on EPHA7 came to 5%; in the assay with EPHA8, 98.4%; in the assay with EPHB1, 87%; in the assay with EPHB2, 94.5%; in the assay with EPHB3, 0%; in the assay on EPHB4, 85%. Besides, the “%Inh” value worked out at 98.5% in the assay on EPHB6; 4% with ERBB2; 10% in the assay on ERBB3; 6% with ERBB4; 4% in the assay on ERK1; 6% in the assay on ERK2. The “%Inh” value is reported as 0% with ERK3; 0% with ERK4; 0% with ERK5; 14% in the assay with ERK8; 0% in the assay on ERN1; 1% in the assay on FAK. The “%Inh” value in the assay with FER and with FES was 0% in each case.

With `Cn1cc(-c2ccc3c(c2)CCN3C(=O)Cc2cccc(F)c2)c2c(N)ncnc21` [GSK2603358], the “%Inh” value is recorded as 7% in the assay with EPHA7; 11% in the assay with EPHA8; 0% in the assay on EPHB1; 0% in the assay on EPHB2; 13% with EPHB3; 16% in the assay on EPHB4. Moreover, the “%Inh” value amounted to 98.7% in the assay with EPHB6; 40% in the assay with ERBB2; 0% with ERBB3; 12% in the assay on ERBB4; 0% in the assay with ERK1; 6% in the assay on ERK2. The “%Inh” value was determined as 0% in the assay with ERK3; 26% in the assay with ERK4; 2% in the assay with ERK5; 0% with ERK8; 3% in the assay with ERN1; 0% with FAK. Also, the “%Inh” value in the assay with FER is 35%; in the assay on FES, 0%.

As to `COc1ccc(Nc2nccc(N3CCC(NC(=O)Nc4cccc(OC)c4)C3)n2)cc1` (stereo not shown) [GSK1379742], the “%Inh” value is 6% in the assay with EPHA7; 11% in the assay with EPHA8; 9% in the assay on EPHB1; 0% in the assay on EPHB2; 12% in the assay on EPHB3; 0% in the assay with EPHB4. Further, the “%Inh” value in the assay with EPHB6 is 9%; in the assay with ERBB2, 34%; with ERBB3, 4%; in the assay with ERBB4, 0%; in the assay on ERK1, 0%; in the assay with ERK2, 0%. Also, the “%Inh” value with ERK3 worked out at 9%; in the assay on ERK4, 0%; in the assay on ERK5, 0%; in the assay with ERK8 it was 36%; in the assay with ERN1, 0%; in the assay on FAK it was 0%. Besides, the entries for the “%Inh” value in the assay on FER and with FES were 26% and 9%, respectively.

As for `COc1ccc(Nc2nccc(NCCNC(=O)c3cc4ccccc4s3)n2)cc1` [GSK1379896], the “%Inh” value is listed as 0% in the assay with EPHA7; 3% with EPHA8; 16% in the assay on EPHB1; 0% in the assay with EPHB2; 5% in the assay on EPHB3; 0% in the assay on EPHB4. Moreover, the “%Inh” value is reported as 0% in the assay with EPHB6; 4% in the assay with ERBB2; 0% with ERBB3; 0% with ERBB4; 0% with ERK1; 0% in the assay with ERK2. Also, the “%Inh” value in the assay with ERK3 stood at 0%; in the assay with ERK4, 0%; with ERK5 it was 0%; with ERK8 it was 0%; in the assay on ERN1, 0%; in the assay with FAK, 11%. Besides, the figures for the “%Inh” value in the assay on FER and in the assay with FES were 12% and 0%, respectively.

Consider `c1ccc(-c2cnc3nccnn23)cc1` [AH20685], for which the “%Inh” value was 0% in the assay on EPHA7; 5% in the assay with EPHA8; 0% with EPHB1; 0% with EPHB2; 1% in the assay with EPHB3; 0% with EPHB4. Moreover, the “%Inh” value in the assay with EPHB6 came out at 1%; in the assay on ERBB2 it was 0%; with ERBB3, 0%; in the assay on ERBB4 it was 0%; in the assay on ERK1 it was 8%; in the assay on ERK2 it was 0%. For the same molecule, the “%Inh” value with ERK3, in the assay with ERK4, in the assay with ERK5, with ERK8, in the assay with ERN1 and with FAK was 0% in each case. The entries for the “%Inh” value in the assay on FER and in the assay on FES were 0% and 11%, respectively.

For the molecule `Cl.NC(=O)c1cccc(Nc2nccc(Nc3ccc(Oc4c(Cl)cccc4Cl)c(Cl)c3)n2)c1` [GW659009], the “%Inh” value with EPHA7 was 0%; with EPHA8, 6%; with EPHB1 it was 93.5%; in the assay on EPHB2, 0%; in the assay with EPHB3, 0%; in the assay with EPHB4 it was 0%. Besides, the “%Inh” value was determined as 32% in the assay with EPHB6; 92.5% with ERBB2; 93.3% in the assay on ERBB3; 93.9% with ERBB4; 0% in the assay with ERK1; 0% with ERK2. In addition, the “%Inh” value with ERK3 is 0%; in the assay with ERK4, 0%; in the assay with ERK5, 0%; with ERK8 it was 10%; in the assay on ERN1, 12%; in the assay on FAK, 0%. Besides, the “%Inh” value with FER and in the assay with FES was 0% in each case.

Consider `O=C(NC1CCN(c2ccnc(Nc3ccc(F)cc3)n2)C1)c1cc2ccccc2s1` (stereo not shown) [GSK1379716], for which the “%Inh” value in the assay with EPHA7 was 7%; with EPHA8, 14%; with EPHB1, 9%; in the assay on EPHB2, 18%; in the assay with EPHB3, 17%; in the assay on EPHB4, 15%. For the same molecule, the “%Inh” value is 0% in the assay with EPHB6; 42% in the assay on ERBB2; 22% with ERBB3; 28% in the assay on ERBB4; 4% in the assay with ERK1; 23% in the assay with ERK2. Further, the “%Inh” value with ERK3 came out at 1%; with ERK4, 31%; in the assay on ERK5, 0%; in the assay with ERK8 it was 0%; with ERN1 it was 0%; with FAK it was 0%. For the same molecule, the “%Inh” value in the assay with FER turned out to be 44%; in the assay on FES, 12%.
